This note sets out measurements from ChEMBL document CHEMBL3988442, “University of Dundee, Small-Polar-MMV Screening Library” (2021).

For some assays here: Measured potencies and affinities stand elsewhere.

Common to all, as to design: scale not given: direction of the effect not stated beside the values
Assay [1] deals with Protein translocase subunit SecA (Escherichia coli (strain K12)) (UniProt P10408). Briefly: Assay to Identify E. coli SecA ATPase Inhibitors. It counts as functional. The following applies: 30 µM.
Chain of Protein translocase subunit SecA (Escherichia coli (strain K12)) (P10408 whole entry): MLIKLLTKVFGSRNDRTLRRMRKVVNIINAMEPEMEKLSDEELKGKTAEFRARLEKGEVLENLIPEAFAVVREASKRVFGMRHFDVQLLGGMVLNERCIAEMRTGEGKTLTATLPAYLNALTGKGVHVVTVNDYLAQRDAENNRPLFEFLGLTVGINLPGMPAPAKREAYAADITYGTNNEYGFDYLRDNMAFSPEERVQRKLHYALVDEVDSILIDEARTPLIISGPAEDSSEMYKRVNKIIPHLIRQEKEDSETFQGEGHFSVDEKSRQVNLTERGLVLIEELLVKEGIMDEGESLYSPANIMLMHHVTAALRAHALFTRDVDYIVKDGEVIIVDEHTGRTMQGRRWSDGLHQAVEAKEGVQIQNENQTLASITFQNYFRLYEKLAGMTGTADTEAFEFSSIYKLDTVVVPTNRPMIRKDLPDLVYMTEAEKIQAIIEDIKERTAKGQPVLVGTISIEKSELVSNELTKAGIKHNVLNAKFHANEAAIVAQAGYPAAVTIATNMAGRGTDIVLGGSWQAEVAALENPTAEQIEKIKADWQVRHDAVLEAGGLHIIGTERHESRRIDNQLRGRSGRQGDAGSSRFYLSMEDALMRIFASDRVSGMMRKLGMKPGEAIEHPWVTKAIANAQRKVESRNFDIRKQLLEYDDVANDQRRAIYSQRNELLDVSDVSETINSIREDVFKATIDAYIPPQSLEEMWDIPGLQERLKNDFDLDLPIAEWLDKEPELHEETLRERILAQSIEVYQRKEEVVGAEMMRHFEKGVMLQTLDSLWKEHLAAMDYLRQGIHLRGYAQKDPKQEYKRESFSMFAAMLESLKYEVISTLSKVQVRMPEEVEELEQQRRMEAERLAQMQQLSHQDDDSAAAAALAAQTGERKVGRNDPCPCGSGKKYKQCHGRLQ
The target in assay [2] is T1, Ubiquitin-activating enzyme e1, putative (Leishmania donovani (strain BPK282A1)) (UniProt E9BSI1).
T1 sequence (whole entry): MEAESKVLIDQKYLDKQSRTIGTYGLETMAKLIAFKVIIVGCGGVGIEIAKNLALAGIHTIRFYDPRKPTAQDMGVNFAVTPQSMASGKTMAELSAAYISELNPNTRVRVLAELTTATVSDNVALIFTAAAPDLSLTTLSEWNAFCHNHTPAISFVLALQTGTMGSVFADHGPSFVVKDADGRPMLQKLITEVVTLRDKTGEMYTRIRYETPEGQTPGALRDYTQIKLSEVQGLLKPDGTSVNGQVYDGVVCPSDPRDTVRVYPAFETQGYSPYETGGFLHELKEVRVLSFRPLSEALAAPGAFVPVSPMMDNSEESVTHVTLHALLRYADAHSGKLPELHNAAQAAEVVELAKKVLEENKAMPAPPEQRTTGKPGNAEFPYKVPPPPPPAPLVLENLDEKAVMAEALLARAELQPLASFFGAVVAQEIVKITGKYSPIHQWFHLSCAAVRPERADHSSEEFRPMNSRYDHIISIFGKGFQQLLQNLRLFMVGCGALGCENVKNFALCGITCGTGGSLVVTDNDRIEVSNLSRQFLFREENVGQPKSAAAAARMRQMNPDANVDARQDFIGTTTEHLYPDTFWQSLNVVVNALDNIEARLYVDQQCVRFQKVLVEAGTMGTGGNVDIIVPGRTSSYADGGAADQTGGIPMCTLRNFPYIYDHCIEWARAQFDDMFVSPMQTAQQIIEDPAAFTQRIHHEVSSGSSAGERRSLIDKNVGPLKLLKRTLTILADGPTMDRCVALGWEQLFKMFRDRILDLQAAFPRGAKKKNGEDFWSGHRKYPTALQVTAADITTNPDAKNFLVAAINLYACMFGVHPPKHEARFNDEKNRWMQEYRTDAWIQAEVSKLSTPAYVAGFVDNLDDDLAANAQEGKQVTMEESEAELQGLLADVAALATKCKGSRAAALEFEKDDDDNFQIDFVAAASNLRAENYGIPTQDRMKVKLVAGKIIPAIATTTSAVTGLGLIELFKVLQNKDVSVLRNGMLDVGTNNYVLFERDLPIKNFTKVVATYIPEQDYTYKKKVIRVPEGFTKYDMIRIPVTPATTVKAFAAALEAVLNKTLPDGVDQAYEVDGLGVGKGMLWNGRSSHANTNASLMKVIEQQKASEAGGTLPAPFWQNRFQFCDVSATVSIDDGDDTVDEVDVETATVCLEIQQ
Description: Leishmania donovani Ubiquitin Activating Enzyme (LdE1). It counts as functional. The note with it: 30 µM.

The target of assay [3] is T2, Aspartate--tRNA(Asp/Asn) ligase (Mycobacterium tuberculosis (strain ATCC 25618 / H37Rv)) (UniProt P9WFW3). Further: in the data most compounds retested in dose-response had high values.
T2 sequence (whole entry): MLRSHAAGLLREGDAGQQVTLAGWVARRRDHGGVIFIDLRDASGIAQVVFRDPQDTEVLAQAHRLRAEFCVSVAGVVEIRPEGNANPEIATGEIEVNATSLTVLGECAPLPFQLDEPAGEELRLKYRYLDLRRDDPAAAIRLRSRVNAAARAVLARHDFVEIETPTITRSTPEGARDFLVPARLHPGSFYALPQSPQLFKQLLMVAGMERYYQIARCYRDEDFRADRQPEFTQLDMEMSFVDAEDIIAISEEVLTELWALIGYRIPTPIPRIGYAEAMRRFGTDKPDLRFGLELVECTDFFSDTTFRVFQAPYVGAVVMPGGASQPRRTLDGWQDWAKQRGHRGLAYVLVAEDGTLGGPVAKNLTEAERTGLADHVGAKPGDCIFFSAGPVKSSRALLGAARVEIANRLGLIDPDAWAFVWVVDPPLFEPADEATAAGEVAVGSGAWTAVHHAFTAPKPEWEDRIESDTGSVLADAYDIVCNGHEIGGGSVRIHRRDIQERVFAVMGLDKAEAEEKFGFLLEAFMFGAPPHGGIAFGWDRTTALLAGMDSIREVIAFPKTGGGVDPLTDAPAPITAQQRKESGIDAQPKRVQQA
Briefly: Assay for Asp RNA synthetase-1 from Mycobacterium tuberculosis. Type of assay: functional. The following applies: 30 µM.

Assay [4] concerns the target AMP-activated protein kinase, AMPK (Homo sapiens) (UniProt P54646+O43741+P54619+Q9UGJ0+Q9Y478+Q13131+Q9UGI9). Description: AMP-dependent Kinase enzyme assay. An in vitro enzyme assay that detects ADP turnover that is directly proportional to AMPK activity. This uses naive AMPK that is activated during the assay with MK-8722. It counts as functional. The note with it: 30 µM.

The target in assay [5] is Sialic acid-binding Ig-like lectin 9 (Homo sapiens) (UniProt Q9Y336). Description: Hs-Siglec9 ALPHAscreen SOP 20170721. The note with it: 10 µM. (Bead proximity is the source of the signal in Alpha formats.)
Chain of Sialic acid-binding Ig-like lectin 9 (Homo sapiens) (Q9Y336 whole entry): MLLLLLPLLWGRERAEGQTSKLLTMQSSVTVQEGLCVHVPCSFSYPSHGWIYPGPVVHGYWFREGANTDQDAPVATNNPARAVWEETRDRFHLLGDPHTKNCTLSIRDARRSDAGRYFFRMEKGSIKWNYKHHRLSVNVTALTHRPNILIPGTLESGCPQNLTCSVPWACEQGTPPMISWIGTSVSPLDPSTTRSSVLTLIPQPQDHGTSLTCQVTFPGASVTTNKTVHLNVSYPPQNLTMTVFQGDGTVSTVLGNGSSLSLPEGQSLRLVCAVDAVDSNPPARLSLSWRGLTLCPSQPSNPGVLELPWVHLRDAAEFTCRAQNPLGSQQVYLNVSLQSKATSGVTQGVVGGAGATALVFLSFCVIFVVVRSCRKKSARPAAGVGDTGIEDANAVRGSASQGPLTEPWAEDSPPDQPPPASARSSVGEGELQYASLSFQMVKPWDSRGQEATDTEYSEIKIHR
The test system of assay [6] is Trypanosoma cruzi. Briefly: Trypanosoma cruzi phosphomannomutase and mannose-1-phosphate guanylyltransferase assay. It counts as functional. The note with it: 10 µM.
In assay [7] the target is T3, Arginase-2, mitochondrial (Homo sapiens) (UniProt P78540).
T3 sequence (whole entry): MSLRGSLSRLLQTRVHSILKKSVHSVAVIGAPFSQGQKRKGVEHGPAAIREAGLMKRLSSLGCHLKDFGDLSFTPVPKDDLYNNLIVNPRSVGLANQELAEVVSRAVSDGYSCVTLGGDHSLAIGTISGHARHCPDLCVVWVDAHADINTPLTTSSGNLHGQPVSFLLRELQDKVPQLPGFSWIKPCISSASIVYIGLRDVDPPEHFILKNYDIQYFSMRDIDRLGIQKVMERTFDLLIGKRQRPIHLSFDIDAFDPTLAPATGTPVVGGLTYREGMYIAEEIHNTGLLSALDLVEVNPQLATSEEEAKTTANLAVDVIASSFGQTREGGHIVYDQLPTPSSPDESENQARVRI
Briefly: in vitro enzyme assay to detect the production of urea directly proportional to the activity of Arginase II. Further: in the data most compounds retested in dose-response had high values. Type of assay: functional. The note with it: 33.3 µM.

The target in assay [8] is T4, Proteasome subunit beta (Trypanosoma cruzi) (UniProt O96673).
T4 sequence (whole entry): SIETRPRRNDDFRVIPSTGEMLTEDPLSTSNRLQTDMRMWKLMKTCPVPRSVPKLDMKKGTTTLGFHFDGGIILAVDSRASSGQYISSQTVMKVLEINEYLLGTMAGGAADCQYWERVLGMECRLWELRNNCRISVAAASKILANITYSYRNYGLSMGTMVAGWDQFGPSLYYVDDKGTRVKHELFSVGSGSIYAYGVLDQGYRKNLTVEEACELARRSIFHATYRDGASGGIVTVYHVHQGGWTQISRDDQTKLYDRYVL
Description: Trypanosoma cruzi proteasome chymotrypsin-like activity (TcProtChymo) assay. Further: in the data most compounds retested in dose-response had high values. Type of assay: functional. The following applies: 9.37 µM.

Assay [9] is filed under the species Homo sapiens. Briefly: To identify inhibition of the IFN signalling (Jak-Stat) pathway via expression of an eGFP reporter gene under the control of an IFN-stimulated response element (ISRE) containing MxA promoter. The following applies: 30 µM. Type of assay: functional. Background: A reporter such as luciferase makes a cellular process visible.
The target in assay [10] is Shiga toxin 2 (Escherichia coli O157:H7) (UniProt P09385+P09386). Description: E. coli 0.157:H7 Shiga Toxin SOP - stx2 screening assay. Type of assay: functional. The note with it: 30 µM.
For assay [11], the target named is T5, Tyrosyl-tRNA synthetase, putative (Trypanosoma cruzi (strain CL Brener)) (UniProt Q4DSP6).
T5 sequence (whole entry): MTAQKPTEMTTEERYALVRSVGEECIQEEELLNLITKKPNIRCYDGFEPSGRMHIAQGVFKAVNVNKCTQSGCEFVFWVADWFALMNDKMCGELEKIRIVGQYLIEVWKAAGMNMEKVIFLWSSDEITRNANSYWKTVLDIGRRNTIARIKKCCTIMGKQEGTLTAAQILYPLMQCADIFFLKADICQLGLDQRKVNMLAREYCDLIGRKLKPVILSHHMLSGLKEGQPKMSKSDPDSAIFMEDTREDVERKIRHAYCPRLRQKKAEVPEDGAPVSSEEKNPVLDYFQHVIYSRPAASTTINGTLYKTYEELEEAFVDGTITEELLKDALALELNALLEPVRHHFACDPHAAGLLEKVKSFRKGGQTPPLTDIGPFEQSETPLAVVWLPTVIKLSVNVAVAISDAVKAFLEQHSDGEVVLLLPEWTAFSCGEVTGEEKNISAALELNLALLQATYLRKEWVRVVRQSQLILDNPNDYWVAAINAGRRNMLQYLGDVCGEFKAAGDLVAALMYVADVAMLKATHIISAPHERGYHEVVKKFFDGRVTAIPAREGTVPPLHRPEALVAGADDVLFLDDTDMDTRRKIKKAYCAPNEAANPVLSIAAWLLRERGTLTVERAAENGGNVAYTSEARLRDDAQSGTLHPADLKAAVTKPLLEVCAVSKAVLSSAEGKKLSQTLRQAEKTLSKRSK
Briefly: Trypanosoma cruzi tyrosyl tRNA synthetase (TcYRS) _High Tyrosine SOP. Further: in the data most compounds retested in dose-response had high values. Type of assay: functional. The note with it: 30 µM.

Assay [12] concerns the target T5, Tyrosyl-tRNA synthetase, putative (Trypanosoma cruzi (strain CL Brener)). Briefly: Trypanosoma cruzi tyrosyl tRNA synthetase (TcYRS) SOP. Type of assay: functional. The following applies: 30 µM.
In assay [13] the target is Chromo domain-containing protein 1 (Saccharomyces cerevisiae (strain ATCC 204508 / S288c) (Baker's yeast)) (UniProt P32657). Briefly: ScCHD-1 Enzyme Inhibition Assay. Further: in the data most compounds retested in dose-response had high values. It counts as functional. The note with it: 30 µM.
Chain of Chromo domain-containing protein 1 (Saccharomyces cerevisiae (strain ATCC 204508 / S288c) (Baker's yeast)) (P32657 whole entry, the tested form may be a part): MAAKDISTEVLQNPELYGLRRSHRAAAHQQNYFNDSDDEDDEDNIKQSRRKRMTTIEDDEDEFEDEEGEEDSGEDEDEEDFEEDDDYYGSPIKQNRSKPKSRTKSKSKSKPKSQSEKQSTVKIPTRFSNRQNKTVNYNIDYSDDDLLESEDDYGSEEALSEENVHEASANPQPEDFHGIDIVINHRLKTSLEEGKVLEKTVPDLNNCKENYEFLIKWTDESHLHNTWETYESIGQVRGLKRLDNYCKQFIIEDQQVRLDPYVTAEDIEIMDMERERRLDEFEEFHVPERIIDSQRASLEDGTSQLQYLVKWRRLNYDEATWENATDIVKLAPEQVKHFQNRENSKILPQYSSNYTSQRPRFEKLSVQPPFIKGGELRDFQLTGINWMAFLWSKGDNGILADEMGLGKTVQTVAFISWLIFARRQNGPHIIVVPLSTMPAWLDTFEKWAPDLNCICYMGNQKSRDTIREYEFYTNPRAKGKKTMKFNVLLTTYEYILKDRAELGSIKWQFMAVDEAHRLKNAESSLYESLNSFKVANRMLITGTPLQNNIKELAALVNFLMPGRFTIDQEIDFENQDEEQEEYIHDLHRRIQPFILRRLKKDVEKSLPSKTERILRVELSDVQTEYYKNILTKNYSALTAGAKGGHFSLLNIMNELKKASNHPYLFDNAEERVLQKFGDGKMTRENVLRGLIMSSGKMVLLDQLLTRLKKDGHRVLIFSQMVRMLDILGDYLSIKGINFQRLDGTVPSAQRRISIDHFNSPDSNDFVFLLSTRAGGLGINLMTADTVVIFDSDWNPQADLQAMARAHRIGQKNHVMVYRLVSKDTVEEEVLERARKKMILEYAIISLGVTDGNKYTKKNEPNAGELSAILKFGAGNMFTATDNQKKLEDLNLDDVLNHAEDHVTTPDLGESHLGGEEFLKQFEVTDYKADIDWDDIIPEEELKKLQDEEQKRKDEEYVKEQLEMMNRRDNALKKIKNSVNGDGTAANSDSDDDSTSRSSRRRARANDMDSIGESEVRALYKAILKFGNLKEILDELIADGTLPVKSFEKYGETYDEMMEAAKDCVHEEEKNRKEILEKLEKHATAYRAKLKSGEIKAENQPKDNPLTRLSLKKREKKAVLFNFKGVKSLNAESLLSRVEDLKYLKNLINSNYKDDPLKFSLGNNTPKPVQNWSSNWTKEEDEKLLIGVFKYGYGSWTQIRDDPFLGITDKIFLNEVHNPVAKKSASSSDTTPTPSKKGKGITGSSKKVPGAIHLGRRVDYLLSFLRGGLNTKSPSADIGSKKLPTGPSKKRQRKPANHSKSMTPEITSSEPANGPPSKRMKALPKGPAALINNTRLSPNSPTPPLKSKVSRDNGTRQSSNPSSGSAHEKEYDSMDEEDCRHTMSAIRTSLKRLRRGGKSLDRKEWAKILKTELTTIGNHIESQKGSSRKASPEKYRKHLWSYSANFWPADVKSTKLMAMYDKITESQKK

With `Cn1cc(C(=O)N2CC[C@@H]3[C@@H]2CCN3Cc2cccnc2)cn1`, the Percent Effect in assay [1] is -4.7%; in assay [2] it was 8.11%; in assay [3], 1.51%; in assay [4], 4.43%; in [5], 1.46%; in assay [6] it was -2.83%. Further, the Percent Effect in assay [7] was 0.955%; in [8], 17.7%; in [9], -13.9%; in assay [10], -2.5%; in [11], 3.24%; in assay [12], 12.8%. Moreover, the Percent Effect in assay [13] was 0.704%.
For `O=C(C1CC1)N1CCC2(CC1)OCCO2`, the Percent Effect in [1] was -2.52%; in assay [2], 7.89%; in assay [3], 0.21%; in assay [4] it was -0.0617%; in [5], -9.69%; in assay [6], -4.38%. Moreover, the Percent Effect in [7] was 2.37%; in assay [8] it was 14.1%; in assay [9] it was 14.1%; in [10], -6.13%; in assay [11], 0%; in assay [12] it was 10.4%. Besides, the Percent Effect in assay [13] is -6.58%.
For `CN1CCCC(c2n[nH]c3ncccc23)C1` (stereo not given), the Percent Effect was -3.58% in assay [1]; -1.35% in assay [2]; -7.01% in assay [3]; 6.99% in assay [4]; 2.48% in assay [5]; -0.198% in assay [6]. In addition, the Percent Effect in assay [7] is -0.232%; in assay [8], 5.93%; in [9] it was -5.01%; in assay [10], 1.35%; in [11] it was 2.15%; in assay [12] it was 1.3%. For the same compound, the Percent Effect in [13] amounted to 6.39%.
With `O=C(Cc1ccccn1)N1CCN2C[C@H](Oc3cccc(F)c3)C[C@H]2C1`, the Percent Effect in assay [1] is -3.38%; in [2], 0%; in [3] it was 9.34%; in assay [4] it was 1.39%; in assay [5] it was -4.03%; in [6], 1.07%. The Percent Effect was -1.59% in [7]; 1.84% in [8]; 18.6% in [9]; -10.5% in assay [10]; -2.16% in [11]; -5.13% in assay [12]. In addition, the Percent Effect in assay [13] was -1.68%.
As for `c1ccc(CO[C@H]2CO[C@@]3(CCN(Cc4ccoc4)C3)C2)nc1`, the Percent Effect in assay [1] is -1.82%; in assay [2], 14.7%; in [3], 2.15%; in [4] it was 3.34%; in [5], 5.22%; in assay [6] it was -1.38%. Besides, the Percent Effect in [7] was -7.57%; in [8], 10.2%; in [9] it was -27.8%; in assay [10], -30.9%; in assay [11], -1.06%; in [12] it was 12.8%. Further, the Percent Effect in assay [13] is -9.15%.
